# From PubChem
# In the library only some 6.8% were active in any assay of this set; here they are far more common.
# C diff growth: C. difficile growth inhibition; Clostridium difficile clinical isolate growth, OD600, 24 h; stronger effect = lower value; growth activity, negative = inhibition, % at 16 µg/mL (by protocol); hit rate 0.25% among 86,000; AID 1259249;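 active = mean growth activity at or below -80% and every replicate also at or below -80%; inconclusive = mean at or below -80% but some replicate above -80%; inactive = mean growth activity above -80%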;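 also: 0% = DMSO wells and -100% = levofloxacin 16 µg/mL wells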
# T cruzi growth-1: inhibitors of T. cruzi proliferation | T. cruzi beta-gal in NIH3T3, GalScreen luminescence, 90 h | inhibition, % at 8.34 µM | hit rate 5.9% among 77,000;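 active = mean inhibition above about 93%, with at least 55% of replicates each passing it, limit read from the data, passing the limit was not always enough; inconclusive = only one of those two conditions holds; inactive = neither condition holds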
# Pf Dd2 growth: inhibitors of Plasmodium falciparum Dd2 growth | P. falciparum Dd2 growth, SYBR Green, 72 h; stronger effect = lower value | activity change, % at 10 µM | hit rate 2.3% among 94,000; in the data active = activity change below about -80%; inconclusive = no clear call, values can overlap the other calls
# T cruzi growth-2: blocks T. cruzi growth in NIH3T3 host cells. shares compounds with T cruzi growth-1. T. cruzi beta-gal in NIH3T3, GalScreen luminescence, 90 h. inhibition, % at 8.35 µM. hit rate 72% among 5,600;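 active = mean replicate inhibition above about 95% and at least 55% of replicates individually reaching it, limit read from the data; inconclusive = only one of the two criteria is met; inactive = neither criterion is met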
# T cruzi growth-3: Trypanosoma cruzi proliferation inhibition. shares compounds with T cruzi growth-1. T. cruzi beta-gal in NIH3T3, GalScreen luminescence, 90 h. inhibition, % at 2.09 µM. hit rate 21% among 5,600;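 active = mean inhibition above about 95%, with at least 55% of replicates also reaching it, limit read from the data; inconclusive = meets just one of the two conditions; inactive = meets neither condition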;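 also: plate controls were neutral control median for no effect and positive control median for full effect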
# 3T3 cytotox: NIH/3T3 (mouse) viability loss; cytotoxicity (signal decrease), % at 8.35 µM; AID 651742; NIH/3T3 viability, CellTiter-Glo ATP luminescence, 90 h; shares compounds with T cruzi growth-1; hit rate 14% among 5,600;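 active = mean signal decrease across replicates above about 35% based on untreated-well scatter, with enough replicates individually passing, limit read from the data; inconclusive = no rule stated though some were filed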;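 also: 0% = median of neutral control wells and 100% = median of positive control wells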
# 3T3 cytotox 2: kills mouse NIH/3T3 fibroblasts; shares compounds with T cruzi growth-1; NIH/3T3 viability, CellTiter-Glo ATP luminescence, 90 h; inhibition, % at 24.9 µM; hit rate 56% among 5,600; AID 651744;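 active = mean loss of cell viability signal at or above a set limit, and enough replicates individually reaching it; inconclusive = meets only the mean limit or only the replicate share; inactive = meets neither condition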;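 also: 0% = median of neutral control wells and 100% = median of positive control wells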
# The depositor's hits bear a star; ? = inconclusive; . = no result shown.
SMILES,C diff growth,T cruzi growth-1,Pf Dd2 growth,T cruzi growth-2,T cruzi growth-3,3T3 cytotox,3T3 cytotox 2
O=C(C[C@@H]1C=C[C@@H](NC(=O)C2CCC2)[C@H](CO)O1)Nc1nccs1,5.6,.,8.5,.,.,.,.
C[C@@H](NC(=O)C[C@@H]1CC[C@@H](NC(=O)C2CCOCC2)[C@H](CO)O1)c1ccccc1,0.7,19.0,-9.9,.,.,.,.
C[C@H](CO)N1C[C@H](C)[C@H](CN(C)Cc2ccc(C(=O)O)cc2)OCCCC[C@H](C)Oc2ccc(NC(=O)Nc3cccc4ccccc34)cc2C1=O,1.5,28.7,8.6,.,.,.,.
C/C=C/c1ccc2c(c1)O[C@H](CN(C)C(=O)c1cccc(F)c1)[C@H](C)CN([C@H](C)CO)S2(=O)=O,-1.2,78.0,-39.6,.,.,.,.
C[C@@H]1CN([C@@H](C)CO)C(=O)c2cc(NC(=O)Nc3ccccc3)ccc2O[C@H]1CN(C)C(=O)Nc1cccc2ccccc12,-2.4,0.7,5.9,.,.,.,.
COc1ccc(S(=O)(=O)Nc2ccc3c(c2)C(=O)N([C@H](C)CO)C[C@@H](C)[C@H](CN(C)S(=O)(=O)c2ccc(OC)cc2)OCCCC[C@H](C)O3)cc1,-2.8,99.8*,-73.8,107.4*,61.5,17.6,4.7
Cc1ccc(S(=O)(=O)N(C)C[C@H]2OCCCC[C@H](C)Oc3ccc(NC(=O)Nc4ccc(F)cc4)cc3C(=O)N([C@H](C)CO)C[C@@H]2C)cc1,.,.,-67.5,.,.,.,.
O=C(C[C@H]1CC[C@@H]2[C@H](COC[C@@H](O)CN2C(=O)Nc2ccc(Cl)c(Cl)c2)O1)NCc1ccc(Cl)c(Cl)c1,.,98.3*,-1.1,88.3,101.6*,31.5,106.3*
COc1ccc2c3c([nH]c2c1)[C@H](CO)N(C(=O)Nc1ccccc1F)CC31CCN(C(C)=O)CC1,-7.9,.,-55.2,.,.,.,.
C[C@@H]1CCCCO[C@@H](CN(C)C)[C@@H](C)CN([C@@H](C)CO)C(=O)c2cc(NS(=O)(=O)c3ccc(F)cc3)ccc2O1,15.1,30.0,36.6,.,.,.,.
CCS(=O)(=O)N1CC2(CN(Cc3cccnc3)[C@H](CO)c3c2c2ccc(OC)cc2n3C)C1,.,.,18.4,.,.,.,.
COc1ccccc1-c1ccc([C@@H]2[C@H]3CN(C(=O)c4cccnc4)CCCCN3[C@H]2CO)cc1,-9.7,34.9,59.0,.,.,.,.
O=C(c1ccccn1)N1C[C@H]2[C@@H](c3ccccc31)[C@H](CO)N2C(=O)Nc1ccccc1F,-3.3,12.7,1.3,.,.,.,.
Cn1cnc(S(=O)(=O)N2CC[C@@H]3[C@H](CO)Nc4ccc(C#Cc5ccccc5)cc4[C@@H]32)c1,-17.8,8.3,22.4,.,.,.,.
Cc1ccc(S(=O)(=O)Nc2ccc3c(c2)C(=O)N([C@@H](C)CO)C[C@H](C)[C@H](CN(C)S(=O)(=O)c2ccc(F)cc2)OCCCC[C@@H](C)O3)cc1,0.1,?,-67.0,104.7*,76.7,20.1,31.6*
CCCC#Cc1ccc2c(c1)O[C@H](CN(C)Cc1ccccn1)[C@@H](C)CN([C@H](C)CO)S2(=O)=O,4.0,103.9*,.,107.5*,74.9,40.5*,68.5*
CC(C)NC(=O)N1CCCCN2[C@@H](CO)[C@@H](c3ccc(C#Cc4ccccc4F)cc3)[C@@H]2C1,12.3,90.7,-16.3,.,.,.,.
O=C(C[C@@H]1CC[C@H]2[C@@H](COC[C@@H](O)CN2S(=O)(=O)c2cccc(Cl)c2)O1)Nc1ccc(-c2ccccc2)cc1,-8.1,110.0*,-3.3,100.9*,52.8,8.2,103.3*
O=C(CN1CCOCC1)N1CCCCN2[C@H](CO)[C@@H](c3ccc(C#Cc4ccccc4F)cc3)[C@@H]2C1,1.7,-3.3,-43.5,.,.,.,.
C[C@H](CO)N1C[C@H](C)[C@H](CN(C)C(=O)Nc2ccccc2)Oc2cc(C#Cc3ccccc3)ccc2S1(=O)=O,-19.5,118.0*,-69.9,106.6*,81.4,20.6,13.9
COc1cccc(C(=O)Nc2ccc3c(c2)C(=O)N(C)C[C@@H](OC)[C@H](C)CN(CCc2ccccc2)[C@@H](C)CO3)c1,.,92.5*,-49.2,107.8*,82.8,28.3,7.6
O=C(Cc1ccccn1)N[C@H]1CC[C@@H](CCNS(=O)(=O)c2cccc(F)c2)O[C@H]1CO,.,-39.1,-10.0,.,.,.,.
C[C@@H]1CCCCO[C@@H](CN(C)C(=O)c2ccccc2)[C@@H](C)CN([C@H](C)CO)C(=O)c2cc(NC(=O)c3ccccc3)ccc2O1,1.1,33.5,-18.9,.,.,.,.
